Data as given in the supplement of paper PMC3334620.
In all, about 33,000 sequences were measured (“E-score (-0.5 to 0.5)”: median about -0.054, highest 2% from about 0.35 on). The entries come from a sample that favours the highest values as a whole.

Each sequence was assayed against T1, Stb5 (UniProt P38699) (assay: PBM E-score (8-mer binding enrichment) (E-score (-0.5 to 0.5)); higher = stronger / more preferred TF binding). Conditions: protein concentration: 200 nM; construct: GST-full length.
T1 sequence: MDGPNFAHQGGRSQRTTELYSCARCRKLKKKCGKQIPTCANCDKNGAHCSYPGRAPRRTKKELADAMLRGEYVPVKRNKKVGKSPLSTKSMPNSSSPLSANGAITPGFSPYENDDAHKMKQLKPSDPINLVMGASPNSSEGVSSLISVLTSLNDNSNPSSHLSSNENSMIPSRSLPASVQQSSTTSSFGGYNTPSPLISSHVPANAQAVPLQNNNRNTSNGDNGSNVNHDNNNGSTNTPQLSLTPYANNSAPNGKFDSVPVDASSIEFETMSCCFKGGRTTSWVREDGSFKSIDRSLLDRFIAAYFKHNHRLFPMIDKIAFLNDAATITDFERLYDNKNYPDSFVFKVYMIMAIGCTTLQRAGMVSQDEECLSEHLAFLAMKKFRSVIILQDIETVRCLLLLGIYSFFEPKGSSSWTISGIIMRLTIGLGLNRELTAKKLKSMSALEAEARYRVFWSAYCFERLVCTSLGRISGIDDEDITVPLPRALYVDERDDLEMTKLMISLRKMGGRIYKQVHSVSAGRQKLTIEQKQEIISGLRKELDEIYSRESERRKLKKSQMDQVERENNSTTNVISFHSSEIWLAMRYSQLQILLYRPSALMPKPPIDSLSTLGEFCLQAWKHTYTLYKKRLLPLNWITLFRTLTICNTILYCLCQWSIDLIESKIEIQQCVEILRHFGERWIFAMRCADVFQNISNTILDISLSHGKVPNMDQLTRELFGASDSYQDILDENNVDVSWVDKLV
Method in brief: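 E-scores (a modified Wilcoxon-Mann-Whitney statistic) were assigned by the Universal PBM Analysis Suite to every ungapped eight-base word pooled with its reverse complement. The input came from universal all-10-mer Agilent arrays made double-stranded by primer extension and probed with GST-tagged yeast transcription factors at about 100-200 nM. Fluorescent anti-GST detected bound protein, and masliner normalised the scans.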

| Sequence | PBM E-score |
| --- | --- |
| GATGCCCA | -0.136 |
| AACGAGGG | -0.19 |
| ATATCACA | -0.0666 |
| ACCCACTA | 0.0277 |
| ACGCGCCT | 0.013 |
| CAGTCTAA | 0.00323 |
| AAGTTGGT | -0.133 |
| CTCAAATC | -0.136 |
| CCTATAAG | -0.0382 |
| AGACCCGA | 0.287 |
| CAGAGGGA | -0.261 |
| ATGCCGCG | 0.319 |
| ATCGATAA | -0.139 |
| CCGGTGAC | 0.292 |
| ATCGTATC | -0.175 |
| ATATGTCC | 0.406 |
| CCCCGCGG | 0.349 |
| AGTGCTAA | -0.043 |
| ATACTCCG | 0.371 |
| CGCCCCGC | 0.325 |
| AATGCCTG | -0.102 |
| CGACACCA | 0.0464 |
| TAGGCCGA | 0.125 |
| CTAAGACC | 0.22 |
| CGGGCTTA | 0.473 |

| Sequence | PBM E-score |
| --- | --- |
| AGCCGATA | 0.0102 |
| CAGCGTGC | 0.0885 |
| AGGACCGC | 0.397 |
| CGCATAAA | -0.127 |
| AATGACTC | -0.235 |
| CACGGACC | 0.241 |
| AGTGCCGC | 0.381 |
| AGCCCCCG | 0.173 |
| CGTGTTAG | 0.0849 |
| CCGACAGC | 0.341 |
| CATCGGAC | 0.34 |
| CACGTCAG | -0.163 |
| CTAATCAC | 0.189 |
| AGCTCCGG | 0.362 |
| AAGAACCG | 0.262 |
| CGGAACTA | 0.44 |
| ATGCTAAC | -0.0894 |
| GACCCGAC | 0.295 |
| AACCGATC | 0.106 |
| ATAGCACC | 0.396 |
| ATCGGATG | 0.168 |
| GTTACCGA | 0.197 |
| ATTGAGCC | 0.0599 |
| ATCGGACC | 0.398 |
| GGGGTTAC | 0.397 |

| Sequence | PBM E-score |
| --- | --- |
| CCGCCCGC | 0.362 |
| CTCTAGAC | -0.146 |
| CGGGAGTA | 0.417 |
| ACCGCCAT | 0.265 |
| AGCTATTA | -0.041 |
| CATTGAGC | -0.032 |
| CAGCCGCG | 0.0138 |
| ATTCGAGG | 0.0182 |
| CGAGGCTA | -0.0771 |
| GGCCCGAA | 0.149 |
| AACACCGT | 0.472 |
| GCAATGCA | -0.0992 |
| ATAAAGCC | 0.359 |
| TAGCAGCA | -0.233 |
| ATGAAAGG | 0.0036 |
| GGTGAAGA | 0.0224 |
| AAGGTGAT | 0.117 |
| TAGCCCGA | 0.171 |
| GTCGGACA | 0.385 |
| ATCGGTGG | 0.276 |
| GTACTCCA | -0.229 |
| ATTGCATA | -0.0781 |
| ACCCCGCA | 0.382 |
| GTGTCGGA | 0.357 |
| GGGAATAA | 0.373 |

| Sequence | PBM E-score |
| --- | --- |
| CATTGGCC | -0.214 |
| CCGACCGG | 0.382 |
| CACCGGGG | 0.33 |
| ACCCTTTG | 0.0498 |
| CGGATTAA | 0.231 |
| ATACCCGG | 0.239 |
| ACGCTGGC | -0.0211 |
| TCCACCAA | -0.103 |
| CAGCGGAG | 0.352 |
| AACCGGTA | 0.261 |
| CCCGGACC | 0.185 |
| CCTCTGAG | -0.141 |
| GGGACCCA | -0.0663 |
| ACTCATAT | -0.0119 |
| CACCGGAC | 0.413 |
| CCGCGGGC | 0.335 |
| GATACTCC | 0.146 |
| GTCGTTAA | -0.0792 |
| ACCGACCC | 0.361 |
| AACGGCGC | 0.222 |
| CGGTGTAA | 0.438 |
| AATTCCCA | -0.261 |
| GGTGCTCA | 0.0877 |
| CGAAATTA | -0.0454 |
| CGGTTCTA | 0.36 |

| Sequence | PBM E-score |
| --- | --- |
| ACAGTTAC | -0.0633 |
| CACCGCTG | 0.405 |
| ACGGGCCA | 0.169 |
| GTCGGTCA | 0.259 |
| AGCAACCA | -0.068 |
| AGGCGGCA | 0.238 |
| CGCGTTCC | 0.0249 |
| CGGTTTAA | 0.155 |
| CTCCTGTC | -0.26 |
| ACCATCCA | -0.118 |
| CCCGACAG | 0.305 |
| ATATTCTG | 0.0727 |
| ACCGTCGG | 0.392 |
| GACACCGA | 0.442 |
| ATCGCCAG | -0.0866 |
| ACGCGGTA | 0.215 |
| AGGCGGAC | 0.356 |
| CCGCCGAG | 0.28 |
| AGGCCCCA | -0.255 |
| AAATAGAT | 0.104 |
| CGTTCGGA | 0.243 |
| ACTCGTCA | -0.163 |
| GGGCTTAA | 0.391 |
| AACCCGTC | 0.183 |
| CTCCGACC | 0.375 |

| Sequence | PBM E-score |
| --- | --- |
| ACCACCGG | 0.406 |
| CTCGGGGA | 0.0793 |
| CCCCCCCA | -0.263 |
| GCAGTTGA | -0.177 |
| ACCGCCCC | 0.367 |
| CCACTACG | -0.0468 |
| AACCGACG | 0.286 |
| AAGGCCGT | 0.421 |
| AGGGTATA | 0.217 |
| CGCACGAA | -0.0424 |
| CCGGGTGA | 0.179 |
| CGGACATA | 0.474 |
| AGATCAAC | -0.251 |
| AGTAAAGA | 0.143 |
| GGGCGATA | 0.11 |
| AATGCCCT | -0.168 |
| AAAGTACG | 0.00248 |
| ACCAGTGA | -0.215 |
| CCGCTCCG | 0.361 |
| CACCGATA | 0.351 |
| CTATCGGA | 0.402 |
| CCGGAGCC | 0.182 |
| CGGTCTAA | 0.23 |
| GTCGGGGA | 0.382 |
| CTCTACCC | -0.316 |

| Sequence | PBM E-score |
| --- | --- |
| GGGGTGCA | 0.0203 |
| ACGGGCAT | 0.363 |
| ATACCGTC | 0.357 |
| CGGACTTC | 0.374 |
| ACTACCGG | 0.279 |
| GCCGTTCC | 0.202 |
| CGGCCGAC | 0.205 |
| CACTGCTC | -0.117 |
| AAGTCGGT | 0.324 |
| AGTGACGA | -0.191 |
| CCCGACGC | 0.388 |
| TGTCTTAA | 0.00631 |
| AACGGTGG | 0.245 |
| AGCCGCTA | 0.173 |
| CTATCCCC | 0.276 |
| GCCGGAAA | 0.187 |
| CAATGCCG | 0.334 |
| ACATTAGC | -0.083 |
| AGCCGATC | 0.0924 |
| CTGCTAAA | 0.00756 |
| GCAGACTA | -0.158 |
| CAGTCAAG | -0.338 |
